Laboratory results reported in the supplement of paper PMC11732987, “Enantioselective OTUD7B fragment discovery through chemoproteomics screening and high-throughput optimisation” (Communications Chemistry, 2025).

Columns and labels:
Experiment in all cases: log2 ratio of Biotin-Ahx-Ub-VS probe labelling (fragment/DMSO); higher = less target engagement (more negative = stronger competition), active = hit call of the paper (q ≤ 0.05, log2 ratio ≤ -1)
Conditions in all cases: compound concentration: 200 uM; treatment time: 3 h
USP42 = target: T1, USP42 (UniProt Q9H9J4)
T1 sequence (whole entry): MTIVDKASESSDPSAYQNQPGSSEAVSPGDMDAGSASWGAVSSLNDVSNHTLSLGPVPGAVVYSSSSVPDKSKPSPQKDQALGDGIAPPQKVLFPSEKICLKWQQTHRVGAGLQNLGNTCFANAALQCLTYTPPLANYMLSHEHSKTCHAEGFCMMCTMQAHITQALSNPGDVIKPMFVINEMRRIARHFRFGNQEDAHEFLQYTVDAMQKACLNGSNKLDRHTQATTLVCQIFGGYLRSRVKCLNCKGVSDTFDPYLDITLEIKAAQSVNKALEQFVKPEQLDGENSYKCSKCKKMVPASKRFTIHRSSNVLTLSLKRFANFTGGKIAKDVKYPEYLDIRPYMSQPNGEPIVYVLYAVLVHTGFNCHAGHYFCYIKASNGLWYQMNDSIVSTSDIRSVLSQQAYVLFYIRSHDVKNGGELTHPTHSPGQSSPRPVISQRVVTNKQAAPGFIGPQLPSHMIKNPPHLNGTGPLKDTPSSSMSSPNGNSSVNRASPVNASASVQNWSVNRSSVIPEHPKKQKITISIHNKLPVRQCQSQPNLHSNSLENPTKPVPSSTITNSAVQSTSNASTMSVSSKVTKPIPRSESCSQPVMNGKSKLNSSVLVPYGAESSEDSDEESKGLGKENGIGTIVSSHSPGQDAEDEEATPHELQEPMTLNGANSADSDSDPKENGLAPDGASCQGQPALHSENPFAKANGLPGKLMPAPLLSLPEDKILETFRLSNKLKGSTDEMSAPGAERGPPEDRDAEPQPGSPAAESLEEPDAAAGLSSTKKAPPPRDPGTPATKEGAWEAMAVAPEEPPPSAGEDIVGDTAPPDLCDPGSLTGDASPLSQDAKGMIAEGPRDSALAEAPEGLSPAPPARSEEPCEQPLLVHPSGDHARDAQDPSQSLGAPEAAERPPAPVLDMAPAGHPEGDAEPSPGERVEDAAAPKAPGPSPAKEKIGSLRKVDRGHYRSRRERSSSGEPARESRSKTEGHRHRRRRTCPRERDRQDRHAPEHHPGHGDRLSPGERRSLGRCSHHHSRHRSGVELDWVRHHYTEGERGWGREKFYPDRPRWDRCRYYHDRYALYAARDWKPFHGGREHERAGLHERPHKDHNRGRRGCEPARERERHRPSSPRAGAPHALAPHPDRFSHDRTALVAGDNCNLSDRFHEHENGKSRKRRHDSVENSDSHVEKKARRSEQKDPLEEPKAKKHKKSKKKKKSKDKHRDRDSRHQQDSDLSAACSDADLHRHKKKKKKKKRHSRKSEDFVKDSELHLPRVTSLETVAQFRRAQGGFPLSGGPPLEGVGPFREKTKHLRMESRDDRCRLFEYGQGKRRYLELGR
Summary of the method: (§1)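 In triplicate, 495 µg of HEK293T lysate per sample was incubated with fragment at 200 µM or vehicle for 3 h. Biotin-Ahx-Ub-VS was then added to 0.5 µM final for 1 h, and labelled DUBs were captured with NeutrAvidin, digested with LysC and trypsin, and measured by diaPASEF LC-MS/MS. Data are average log2 fragment/vehicle ratios by unpaired t-test from global-median-normalised Spectronaut label-free quantities, restricted to proteins with ≥2 unique peptides.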

USP46 = USP46 (UniProt P62068)
Summary of the method: as §1

USP47 = target: T2, USP47 (UniProt Q96K76)
T2 sequence (whole entry): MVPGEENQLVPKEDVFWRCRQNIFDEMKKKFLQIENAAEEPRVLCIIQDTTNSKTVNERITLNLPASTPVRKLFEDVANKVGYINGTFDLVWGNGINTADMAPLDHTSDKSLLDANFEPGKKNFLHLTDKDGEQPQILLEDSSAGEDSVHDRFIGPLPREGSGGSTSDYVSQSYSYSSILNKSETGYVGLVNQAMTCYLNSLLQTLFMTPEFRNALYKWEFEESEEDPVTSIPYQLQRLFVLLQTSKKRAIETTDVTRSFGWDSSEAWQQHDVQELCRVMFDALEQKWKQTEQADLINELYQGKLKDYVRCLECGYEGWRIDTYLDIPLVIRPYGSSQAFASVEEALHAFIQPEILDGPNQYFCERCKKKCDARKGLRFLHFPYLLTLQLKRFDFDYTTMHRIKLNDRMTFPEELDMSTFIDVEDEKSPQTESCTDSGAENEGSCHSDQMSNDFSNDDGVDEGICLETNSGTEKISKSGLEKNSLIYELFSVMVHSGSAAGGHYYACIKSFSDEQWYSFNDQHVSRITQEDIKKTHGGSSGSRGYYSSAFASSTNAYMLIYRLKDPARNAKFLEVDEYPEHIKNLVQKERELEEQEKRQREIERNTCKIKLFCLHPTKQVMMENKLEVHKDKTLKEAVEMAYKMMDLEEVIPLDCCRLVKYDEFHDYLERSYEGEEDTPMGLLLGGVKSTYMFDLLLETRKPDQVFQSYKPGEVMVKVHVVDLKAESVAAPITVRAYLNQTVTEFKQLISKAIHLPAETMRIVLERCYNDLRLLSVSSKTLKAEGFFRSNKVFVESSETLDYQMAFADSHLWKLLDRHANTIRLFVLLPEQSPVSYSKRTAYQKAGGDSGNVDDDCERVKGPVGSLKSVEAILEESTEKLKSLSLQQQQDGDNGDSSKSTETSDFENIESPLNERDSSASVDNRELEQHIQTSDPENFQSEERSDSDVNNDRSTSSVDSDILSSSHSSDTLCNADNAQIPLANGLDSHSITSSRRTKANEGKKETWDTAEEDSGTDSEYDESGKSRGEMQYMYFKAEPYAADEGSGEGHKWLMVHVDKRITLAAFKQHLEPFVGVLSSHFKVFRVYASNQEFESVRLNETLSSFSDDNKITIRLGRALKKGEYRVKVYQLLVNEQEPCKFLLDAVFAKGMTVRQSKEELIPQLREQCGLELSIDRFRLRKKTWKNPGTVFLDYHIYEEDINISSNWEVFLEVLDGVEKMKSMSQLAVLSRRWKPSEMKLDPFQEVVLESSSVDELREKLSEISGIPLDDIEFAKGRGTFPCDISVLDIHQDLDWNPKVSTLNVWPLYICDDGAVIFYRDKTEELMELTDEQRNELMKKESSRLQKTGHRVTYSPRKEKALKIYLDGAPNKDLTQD
Summary of the method: as §1

USP48 = target: T3, USP48 (UniProt Q86UV5)
T3 sequence (whole entry): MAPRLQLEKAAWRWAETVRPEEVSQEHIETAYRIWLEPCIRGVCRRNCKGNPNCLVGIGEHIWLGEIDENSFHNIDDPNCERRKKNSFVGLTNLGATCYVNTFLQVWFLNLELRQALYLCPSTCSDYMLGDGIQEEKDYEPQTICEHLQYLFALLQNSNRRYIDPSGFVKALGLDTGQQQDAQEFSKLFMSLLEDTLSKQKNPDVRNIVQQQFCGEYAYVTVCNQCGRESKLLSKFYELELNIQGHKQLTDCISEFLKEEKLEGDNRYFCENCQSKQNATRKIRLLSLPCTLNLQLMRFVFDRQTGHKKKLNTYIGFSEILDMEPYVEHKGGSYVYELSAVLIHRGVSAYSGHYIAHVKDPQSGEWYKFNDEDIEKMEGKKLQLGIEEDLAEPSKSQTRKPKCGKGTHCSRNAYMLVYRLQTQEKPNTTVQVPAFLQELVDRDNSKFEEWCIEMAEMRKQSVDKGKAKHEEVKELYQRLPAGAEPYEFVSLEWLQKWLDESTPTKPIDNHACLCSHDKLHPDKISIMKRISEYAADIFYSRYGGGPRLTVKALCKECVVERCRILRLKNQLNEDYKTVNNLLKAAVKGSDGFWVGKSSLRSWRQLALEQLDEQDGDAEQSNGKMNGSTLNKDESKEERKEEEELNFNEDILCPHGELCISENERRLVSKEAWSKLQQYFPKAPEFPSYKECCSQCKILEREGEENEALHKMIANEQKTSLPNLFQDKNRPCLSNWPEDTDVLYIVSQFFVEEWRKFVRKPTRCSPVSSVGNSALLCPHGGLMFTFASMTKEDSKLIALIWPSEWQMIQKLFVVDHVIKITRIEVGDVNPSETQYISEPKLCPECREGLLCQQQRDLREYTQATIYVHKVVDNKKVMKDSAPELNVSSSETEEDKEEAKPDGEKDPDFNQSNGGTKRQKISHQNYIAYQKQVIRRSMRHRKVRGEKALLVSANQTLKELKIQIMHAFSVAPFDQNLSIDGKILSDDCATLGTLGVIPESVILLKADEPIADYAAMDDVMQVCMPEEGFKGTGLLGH
Summary of the method: as §1

USP5 = target: T4, USP5 (UniProt P45974)
T4 sequence (whole entry): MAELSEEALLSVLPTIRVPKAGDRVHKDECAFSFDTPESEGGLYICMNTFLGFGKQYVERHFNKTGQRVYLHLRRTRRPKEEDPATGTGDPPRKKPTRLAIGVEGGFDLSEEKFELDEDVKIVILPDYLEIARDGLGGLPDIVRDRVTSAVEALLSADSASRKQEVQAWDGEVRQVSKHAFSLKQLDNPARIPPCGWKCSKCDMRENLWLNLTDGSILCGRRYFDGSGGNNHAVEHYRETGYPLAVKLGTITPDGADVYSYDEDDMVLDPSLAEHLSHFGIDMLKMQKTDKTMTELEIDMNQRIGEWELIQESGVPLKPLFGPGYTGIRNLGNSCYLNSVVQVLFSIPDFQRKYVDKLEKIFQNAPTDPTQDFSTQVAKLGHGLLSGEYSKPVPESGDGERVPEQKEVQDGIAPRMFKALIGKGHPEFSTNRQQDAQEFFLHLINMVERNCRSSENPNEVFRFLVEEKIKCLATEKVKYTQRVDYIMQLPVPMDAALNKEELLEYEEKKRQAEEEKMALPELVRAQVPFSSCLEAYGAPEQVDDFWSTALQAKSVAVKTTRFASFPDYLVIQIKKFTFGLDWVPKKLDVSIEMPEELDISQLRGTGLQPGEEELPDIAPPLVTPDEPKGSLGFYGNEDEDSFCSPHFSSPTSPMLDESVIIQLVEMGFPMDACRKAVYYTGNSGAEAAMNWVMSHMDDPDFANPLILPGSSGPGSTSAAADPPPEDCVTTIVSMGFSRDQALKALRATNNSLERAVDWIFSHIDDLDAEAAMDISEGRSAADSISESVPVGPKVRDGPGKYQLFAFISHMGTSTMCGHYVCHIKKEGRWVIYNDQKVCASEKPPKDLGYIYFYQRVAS
Summary of the method: as §1

USP54 = USP54 (UniProt Q70EL1)
Summary of the method: as §1

USP7 = USP7 (UniProt Q93009)
Summary of the method: as §1

USP8 = target: T5, USP8 (UniProt P40818)
T5 sequence (whole entry): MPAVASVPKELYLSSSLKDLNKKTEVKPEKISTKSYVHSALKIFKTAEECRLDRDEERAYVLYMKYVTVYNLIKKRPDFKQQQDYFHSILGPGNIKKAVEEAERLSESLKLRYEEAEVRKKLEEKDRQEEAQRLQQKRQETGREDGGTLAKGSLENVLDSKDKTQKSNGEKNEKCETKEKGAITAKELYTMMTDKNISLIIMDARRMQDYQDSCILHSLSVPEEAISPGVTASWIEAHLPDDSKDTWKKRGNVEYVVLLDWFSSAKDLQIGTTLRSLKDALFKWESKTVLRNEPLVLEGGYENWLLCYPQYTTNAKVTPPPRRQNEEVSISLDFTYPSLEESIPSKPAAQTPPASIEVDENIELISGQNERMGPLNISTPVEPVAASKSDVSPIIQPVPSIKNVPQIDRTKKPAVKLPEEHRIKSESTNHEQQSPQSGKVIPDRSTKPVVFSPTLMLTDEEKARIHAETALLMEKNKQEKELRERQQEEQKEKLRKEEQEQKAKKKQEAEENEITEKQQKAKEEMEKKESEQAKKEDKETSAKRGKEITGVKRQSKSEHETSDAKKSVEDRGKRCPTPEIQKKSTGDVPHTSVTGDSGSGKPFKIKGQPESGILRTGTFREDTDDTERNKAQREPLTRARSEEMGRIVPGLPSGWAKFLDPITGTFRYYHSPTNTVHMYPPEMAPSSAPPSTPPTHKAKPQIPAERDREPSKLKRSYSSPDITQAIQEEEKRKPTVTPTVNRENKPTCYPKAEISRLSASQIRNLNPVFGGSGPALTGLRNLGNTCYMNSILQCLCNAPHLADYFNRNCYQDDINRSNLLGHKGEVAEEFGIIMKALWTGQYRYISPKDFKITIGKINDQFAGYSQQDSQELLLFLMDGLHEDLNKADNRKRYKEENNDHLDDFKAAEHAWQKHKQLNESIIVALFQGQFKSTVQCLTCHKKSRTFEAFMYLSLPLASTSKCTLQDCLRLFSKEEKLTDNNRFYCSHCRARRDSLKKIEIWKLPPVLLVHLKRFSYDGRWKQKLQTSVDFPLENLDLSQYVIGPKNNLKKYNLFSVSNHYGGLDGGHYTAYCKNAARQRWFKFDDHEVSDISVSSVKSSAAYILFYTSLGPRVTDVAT
Summary of the method: as §1

USP9X = USP9X (UniProt Q93008)
Summary of the method: as §1

UniProt O00487 = target: UniProt O00487
Summary of the method: as §1

Measured: log2 ratio of Biotin-Ahx-Ub-VS probe labelling

UniProt O00487, sequence (O00487 whole entry): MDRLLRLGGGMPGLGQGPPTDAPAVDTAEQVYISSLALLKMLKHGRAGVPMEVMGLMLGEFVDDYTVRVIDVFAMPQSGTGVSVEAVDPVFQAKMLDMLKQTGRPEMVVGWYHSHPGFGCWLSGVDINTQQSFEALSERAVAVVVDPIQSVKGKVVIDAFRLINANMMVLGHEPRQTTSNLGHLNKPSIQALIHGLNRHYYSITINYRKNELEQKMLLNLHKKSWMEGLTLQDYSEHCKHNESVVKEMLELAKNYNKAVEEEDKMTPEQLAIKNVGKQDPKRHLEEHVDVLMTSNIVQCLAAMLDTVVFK
USP7, sequence (Q93009 whole entry, looked up): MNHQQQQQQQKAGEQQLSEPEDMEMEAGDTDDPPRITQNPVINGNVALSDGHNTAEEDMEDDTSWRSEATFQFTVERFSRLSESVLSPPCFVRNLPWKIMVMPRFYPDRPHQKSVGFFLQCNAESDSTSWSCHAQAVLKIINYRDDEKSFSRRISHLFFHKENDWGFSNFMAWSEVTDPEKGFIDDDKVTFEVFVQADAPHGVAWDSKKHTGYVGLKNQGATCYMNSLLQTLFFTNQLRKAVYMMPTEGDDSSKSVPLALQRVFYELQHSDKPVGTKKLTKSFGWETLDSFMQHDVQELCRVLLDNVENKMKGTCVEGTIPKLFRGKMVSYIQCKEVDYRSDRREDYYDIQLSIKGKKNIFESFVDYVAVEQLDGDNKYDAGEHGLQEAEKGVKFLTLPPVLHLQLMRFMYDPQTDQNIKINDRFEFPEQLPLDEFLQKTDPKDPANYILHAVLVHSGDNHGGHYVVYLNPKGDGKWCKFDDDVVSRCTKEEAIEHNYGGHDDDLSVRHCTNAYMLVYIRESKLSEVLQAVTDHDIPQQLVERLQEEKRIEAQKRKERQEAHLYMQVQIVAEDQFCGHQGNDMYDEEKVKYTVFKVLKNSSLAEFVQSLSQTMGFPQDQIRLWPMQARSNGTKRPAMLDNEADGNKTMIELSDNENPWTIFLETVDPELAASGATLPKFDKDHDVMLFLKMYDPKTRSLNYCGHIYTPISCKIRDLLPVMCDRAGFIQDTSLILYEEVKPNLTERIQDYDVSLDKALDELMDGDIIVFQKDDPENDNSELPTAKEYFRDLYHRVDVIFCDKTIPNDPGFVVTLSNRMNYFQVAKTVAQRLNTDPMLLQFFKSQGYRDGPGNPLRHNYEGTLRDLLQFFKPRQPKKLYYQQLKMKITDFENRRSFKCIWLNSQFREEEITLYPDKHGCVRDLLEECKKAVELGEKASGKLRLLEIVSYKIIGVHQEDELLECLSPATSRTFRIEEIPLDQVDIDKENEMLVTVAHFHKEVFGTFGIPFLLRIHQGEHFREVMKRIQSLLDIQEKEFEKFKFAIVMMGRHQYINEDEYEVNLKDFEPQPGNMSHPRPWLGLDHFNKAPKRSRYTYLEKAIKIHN
USP9X, sequence (Q93008 whole entry): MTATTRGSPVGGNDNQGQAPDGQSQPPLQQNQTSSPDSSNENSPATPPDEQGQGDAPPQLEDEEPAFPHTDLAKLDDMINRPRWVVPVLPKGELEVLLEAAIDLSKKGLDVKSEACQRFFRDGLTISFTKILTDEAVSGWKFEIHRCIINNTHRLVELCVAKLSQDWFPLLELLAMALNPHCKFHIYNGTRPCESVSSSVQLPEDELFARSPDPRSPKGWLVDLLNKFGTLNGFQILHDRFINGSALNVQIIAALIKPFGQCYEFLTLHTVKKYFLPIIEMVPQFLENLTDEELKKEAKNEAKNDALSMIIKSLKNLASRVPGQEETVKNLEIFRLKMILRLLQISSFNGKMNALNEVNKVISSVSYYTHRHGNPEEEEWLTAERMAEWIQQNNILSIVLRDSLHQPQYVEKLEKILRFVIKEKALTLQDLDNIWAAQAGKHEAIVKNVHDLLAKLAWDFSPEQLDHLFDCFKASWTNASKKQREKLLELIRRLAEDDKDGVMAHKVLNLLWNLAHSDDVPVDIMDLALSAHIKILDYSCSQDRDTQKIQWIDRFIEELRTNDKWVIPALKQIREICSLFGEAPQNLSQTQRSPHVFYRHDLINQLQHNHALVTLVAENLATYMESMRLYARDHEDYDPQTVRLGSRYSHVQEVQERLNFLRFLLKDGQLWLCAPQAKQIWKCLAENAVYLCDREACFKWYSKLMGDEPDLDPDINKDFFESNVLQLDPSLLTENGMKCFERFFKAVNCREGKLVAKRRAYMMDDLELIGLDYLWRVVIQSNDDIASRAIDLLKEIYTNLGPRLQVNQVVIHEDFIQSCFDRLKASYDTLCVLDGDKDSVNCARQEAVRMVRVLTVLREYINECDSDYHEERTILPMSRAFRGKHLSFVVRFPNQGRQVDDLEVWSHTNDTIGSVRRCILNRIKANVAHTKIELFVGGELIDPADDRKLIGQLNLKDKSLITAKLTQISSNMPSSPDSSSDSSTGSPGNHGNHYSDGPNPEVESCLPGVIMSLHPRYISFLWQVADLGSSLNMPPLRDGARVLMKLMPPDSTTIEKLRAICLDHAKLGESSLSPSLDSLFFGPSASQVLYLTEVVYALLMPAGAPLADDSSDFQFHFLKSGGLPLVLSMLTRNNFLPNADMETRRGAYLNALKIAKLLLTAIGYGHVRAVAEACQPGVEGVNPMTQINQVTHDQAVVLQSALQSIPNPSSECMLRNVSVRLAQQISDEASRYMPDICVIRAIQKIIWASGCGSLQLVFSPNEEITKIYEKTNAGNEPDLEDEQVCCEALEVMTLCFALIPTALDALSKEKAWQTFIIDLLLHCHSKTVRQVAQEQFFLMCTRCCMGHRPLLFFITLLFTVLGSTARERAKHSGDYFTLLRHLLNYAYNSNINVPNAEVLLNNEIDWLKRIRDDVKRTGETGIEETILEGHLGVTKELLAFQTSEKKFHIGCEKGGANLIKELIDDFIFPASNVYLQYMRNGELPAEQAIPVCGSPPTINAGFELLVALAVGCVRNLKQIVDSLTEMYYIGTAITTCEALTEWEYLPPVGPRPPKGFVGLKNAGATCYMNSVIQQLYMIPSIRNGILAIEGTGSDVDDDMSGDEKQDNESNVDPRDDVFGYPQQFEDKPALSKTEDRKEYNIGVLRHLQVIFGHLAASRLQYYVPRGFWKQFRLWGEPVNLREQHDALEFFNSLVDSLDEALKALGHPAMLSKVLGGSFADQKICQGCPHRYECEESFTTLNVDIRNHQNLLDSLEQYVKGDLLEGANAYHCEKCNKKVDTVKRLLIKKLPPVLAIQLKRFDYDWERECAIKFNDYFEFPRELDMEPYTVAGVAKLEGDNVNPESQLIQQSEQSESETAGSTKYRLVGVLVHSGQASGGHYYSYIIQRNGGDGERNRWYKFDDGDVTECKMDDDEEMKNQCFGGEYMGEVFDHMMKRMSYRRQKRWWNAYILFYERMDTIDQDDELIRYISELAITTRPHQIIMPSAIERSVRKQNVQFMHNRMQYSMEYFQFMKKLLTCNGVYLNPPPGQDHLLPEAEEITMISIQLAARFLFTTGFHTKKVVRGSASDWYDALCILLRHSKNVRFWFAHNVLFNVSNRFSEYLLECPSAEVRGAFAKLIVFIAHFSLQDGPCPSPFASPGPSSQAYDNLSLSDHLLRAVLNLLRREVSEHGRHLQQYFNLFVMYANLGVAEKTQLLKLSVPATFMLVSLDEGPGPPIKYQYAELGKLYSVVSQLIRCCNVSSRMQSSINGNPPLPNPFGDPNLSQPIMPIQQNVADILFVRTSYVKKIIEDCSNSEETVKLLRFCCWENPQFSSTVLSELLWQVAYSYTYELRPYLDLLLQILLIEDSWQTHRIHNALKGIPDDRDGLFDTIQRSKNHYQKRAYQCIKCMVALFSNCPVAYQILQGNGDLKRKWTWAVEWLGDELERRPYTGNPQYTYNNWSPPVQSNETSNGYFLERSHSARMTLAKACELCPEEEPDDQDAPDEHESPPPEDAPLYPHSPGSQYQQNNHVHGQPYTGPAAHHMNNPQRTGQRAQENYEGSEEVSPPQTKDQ
USP46, sequence (P62068 whole entry): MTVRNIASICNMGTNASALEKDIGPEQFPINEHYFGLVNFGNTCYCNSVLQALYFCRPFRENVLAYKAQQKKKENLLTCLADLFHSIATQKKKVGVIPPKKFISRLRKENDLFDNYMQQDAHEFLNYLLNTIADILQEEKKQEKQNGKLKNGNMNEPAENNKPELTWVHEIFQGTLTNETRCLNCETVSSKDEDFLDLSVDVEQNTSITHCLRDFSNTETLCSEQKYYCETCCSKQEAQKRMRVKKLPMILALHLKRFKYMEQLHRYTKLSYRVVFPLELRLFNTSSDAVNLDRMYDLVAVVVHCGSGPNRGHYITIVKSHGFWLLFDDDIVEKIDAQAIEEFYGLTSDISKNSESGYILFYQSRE

O=C(CCl)N1CC=C(c2c[nH]c3ccccc23)CC1
active: USP46 -1.44 | USP7 -1.53
inactive: USP42 0.0977 | USP47 0.0399 | USP48 -0.728 | USP5 -0.577 | USP54 0.155 | USP8 -0.785 | USP9X -0.82 | UniProt O00487 -0.0429
